This is an account of results in PubChem BioAssay (NCI).

Values joined by “and” are separate entries in the source; they are usually repeats but may differ in a detail not shown here. Identical values can stand only once. The panel holds about 79,000 compounds, 15% with a hit somewhere; the sample as a whole holds those more often. Where a structure was tested more than once in an assay, its records may differ in their call. Active and inactive are the calls of the source. No stated cut-off is given here; in the data, active means growth inhibition above about 70%; inactive means the rest.

Test [1] can be described thus: NCI Yeast Anticancer Drug Screen. Data for the rad50 strain (AID 155).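 Further: 0% = growth of vehicle-only cultures of the same strain.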 Conditions: S. cerevisiae rad50 strain growth inhibition; at 50.0 µM; stronger effect = higher value. The gist of the method: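 Readout: growth inhibition relative to vehicle-treated cultures. Compound exposure was carried out in a genetically defined yeast strain deficient in DNA damage repair.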
A short description of test [2]: NCI Yeast Anticancer Drug Screen. Data for the mec2-1 strain (AID 157). Conditions: S. cerevisiae mec2-1 strain, at 50.0 µM, stronger effect = higher value. In outline:
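Strain: mec2-1 (DNA repair/cell cycle alteration). Compound exposure, then growth measured; inhibition expressed relative to vehicle.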

Test [3] can be described thus: NCI Yeast Anticancer Drug Screen. Data for the sgs1 mgt1 strain (AID 161).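 Further: 0% = growth of cultures given vehicle only.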 Conditions: S. cerevisiae sgs1 mgt1 strain, at 50.0 µM, stronger effect = higher value. The gist of the method: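 Read-out: growth inhibition vs vehicle controls. Cells: mutant yeast strain deficient in DNA damage repair.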
A short description of test [4]: NCI Yeast Anticancer Drug Screen. Data for the cln2 rad14 strain (AID 165).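 Further: 0% = growth equal to vehicle treated cultures.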 Conditions: S. cerevisiae cln2 rad14 strain, at 50.0 µM, stronger effect = higher value. The gist of the method: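 Compounds are applied to the cln2 rad14 yeast strain, and growth is then compared with that of vehicle-treated cultures to give inhibition.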
The nature of test [5]: NCI Yeast Anticancer Drug Screen. Data for the bub3 strain (AID 167). Conditions: S. cerevisiae bub3 mutant strain, at 50.0 µM, stronger effect = higher value. In outline:
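Readout: yeast growth inhibition, expressed relative to vehicle-only wells. The test organism is a mutant strain from a panel with lesions in DNA repair or checkpoint genes.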

The nature of test [6]: NCI Yeast Anticancer Drug Screen. Data for the mlh1 rad18 strain (AID 175). Conditions: S. cerevisiae mlh1 rad18 strain growth inhibition; at 50.0 µM; stronger effect = higher value. The gist of the method:
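Read-out is yeast growth inhibition, calculated against vehicle-only controls. The compound was applied to a strain engineered with DNA damage repair alterations.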

In the case of `CC(=O)Oc1ccc(C=C(C#N)C#N)cc1`, the growth inhibition in test [1] is 40.6% (inactive); in test [2], 6.6% (inactive); in test [3] it was 12.4% (inactive); in test [4] it was -7.1% (inactive); in test [5], 2.05% (inactive); in test [6] it was 14.9% (inactive).

In the case of `Cn1nc(-c2ccc(S(=O)(=O)F)cc2)s/c1=N/NC(=O)c1ccccc1`, the growth inhibition was 4% (inactive) in test [1]; 2% (inactive) in test [2]; 19.8% (inactive) in test [3]; 23.4% (inactive) in test [4]; 18.6% (inactive) in test [5]; 3.65% (inactive) in test [6].

As to `COc1cccc2c1C(=O)c1c(O)c3c(c(O)c1C2=O)CC(O)(C(C)=O)CC3OC1CC([N+](C)(C)C)C(O)C(C)O1` (centres undefined), the growth inhibition was 97% (active) in test [1]; 98.5% (active) in test [2]; 97.9% (active) in test [3]; 92.5% (active) in test [4]; 98.3% (active) in test [5]; 95.8% (active) in test [6].

Consider `CCOC(=O)C1(O)N=C(c2ccccc2)c2ccccc2-n2cccc21` (centres undefined), for which the growth inhibition in test [1] was -21.4% (inactive); in test [2], -45.2% (inactive); in test [3], -2.6% (inactive); in test [4] it was -23.9% (inactive); in test [5] it was 10.2% (inactive); in test [6], -3.2% (inactive).

`ClCCn1c(/C=C/c2nc3ccccc3n2CCCl)nc2ccccc21`: the growth inhibition is 26.1% (inactive) in test [1]; 5.8% (inactive) in test [2]; 6.1% (inactive) in test [3]; -32.1% (inactive) in test [4]; -3.65% (inactive) in test [5]; 20.6% (inactive) in test [6].

With `C[C@]12C=CC(=O)NC[C@@H]1CC[C@@H]1[C@@H]2CC[C@]2(C)[C@@H](OC(=O)COc3ccc(N(CCCl)CCCl)cc3)CC[C@@H]12`, the growth inhibition is 18.1% (inactive) in test [1]; 5.05% (inactive) in test [2]; 8.1% (inactive) in test [3]; 1.2% (inactive) in test [4]; 3.05% (inactive) in test [5]; -7.65% (inactive) in test [6].

As for `NC(CO)Cc1ccccc1` (centres undefined), the growth inhibition in test [1] is -1.6% (inactive) and 0.85% (inactive); in test [2] it was 0.3% (inactive) and -4% (inactive); in test [3] it was -1.45% (inactive) and -4.1% (inactive); in test [4], -21.6% (inactive) and 4.05% (inactive); in test [5], 13.9% (inactive) and 14.8% (inactive); in test [6], 2.05% (inactive) and -1.35% (inactive).

In the case of `COc1ccc(CC2C3=C(CCCC3)CCN2C)cc1` (centres undefined), the growth inhibition in test [1] was 45.2% (inactive); in test [2], 21.9% (inactive); in test [3], 28.6% (inactive); in test [4], 21.8% (inactive); in test [5], 17.6% (inactive); in test [6], -25.8% (inactive).

With `CN(C)c1ccc(SC(Cl)(Cl)Cl)cc1`, the growth inhibition in test [1] is -0.95% (inactive); in test [2] it was -14.2% (inactive); in test [3], -0.1% (inactive); in test [4], -43.9% (inactive); in test [5], 3.4% (inactive); in test [6] it was -4.75% (inactive).

`CS(=O)(=O)OCCN(CCCl)c1cc(C(N)=O)c([N+](=O)[O-])cc1[N+](=O)[O-]`: the growth inhibition is -6.8% (inactive) in test [1]; -5.5% (inactive) in test [2]; 5.45% (inactive) in test [3]; -16.4% (inactive) in test [4]; -11.4% (inactive) in test [5]; -1.65% (inactive) in test [6].

For `CC[As](=O)(O)c1ccc(I)cc1`, the growth inhibition in test [1] was 3.6% (inactive); in test [2], -8.4% (inactive); in test [3] it was -1.95% (inactive); in test [4], -11.8% (inactive); in test [5], 12.8% (inactive); in test [6] it was 5.95% (inactive).

As to `[Se]=P(N1CCCCC1)(N1CCCCC1)N1CCCCC1`, the growth inhibition in test [1] was 21.6% (inactive); in test [2] it was 2.75% (inactive); in test [3], 6.4% (inactive); in test [4] it was 6.55% (inactive); in test [5], 11.4% (inactive); in test [6], 10.2% (inactive).

Turning to `Cc1cc2c(C(C)C)c(O)c(O)c(C=O)c2c(O)c1-c1c(C)cc2c(C(C)C)c(O)c(O)c(C=O)c2c1O`, the growth inhibition was 47.7% (inactive) and 59.2% (inactive) in test [1]; 52.6% (inactive) and 71.2% (active) in test [2]; 41.1% (inactive) and 46.5% (inactive) in test [3]; 47.6% (inactive) and 67.5% (inactive) in test [4]; 49.1% (inactive) and 43.6% (inactive) in test [5]; 60.2% (inactive) and -27% (inactive) in test [6].

On to `O=C(CC([Se]c1ccccc1)c1ccccc1)c1ccccc1` (centres undefined), for which the growth inhibition in test [1] is 98% (active); in test [2], 88.8% (active); in test [3] it was 95.7% (active); in test [4], 89.4% (active); in test [5] it was 93.7% (active); in test [6] it was 98% (active).

With `CC1(C)[C@@H]2CC[C@@]1(C)CN(CCC[N+](C)(C)C)C2`, the growth inhibition in test [1] is 15.4% (inactive); in test [2] it was -11.8% (inactive); in test [3] it was -30.6% (inactive); in test [4], -5.55% (inactive); in test [5], -19.4% (inactive); in test [6] it was -2.35% (inactive).

Regarding `COC1=N[C@]2(O)C[C@]3(C)[C@@H](O)CC[C@H]3[C@@H]3CCC4=CC(=O)CC[C@]4(C)[C@]32S1`, the growth inhibition in test [1] is 7.4% (inactive); in test [2], 10.6% (inactive); in test [3], 2.3% (inactive); in test [4], -22.7% (inactive); in test [5], 33.8% (inactive); in test [6] it was 3.2% (inactive).

Take `C(/COc1cccnc1)=N\NC1=NCCN1`: the growth inhibition is -12.2% (inactive) in test [1]; -29.6% (inactive) in test [2]; -44.8% (inactive) in test [3]; 3.7% (inactive) in test [4]; -21.9% (inactive) in test [5]; -35.9% (inactive) in test [6].

In the case of `CC1(c2ccccc2)CCC(=O)NC1=O` (centres undefined), the growth inhibition is 7.2% (inactive) in test [1]; 19.6% (inactive) in test [2]; 14.6% (inactive) in test [3]; 32.5% (inactive) in test [4]; 7.85% (inactive) in test [5]; 38.6% (inactive) in test [6].

For `N#CC1CCCCC1`, the growth inhibition in test [1] was 0.4% (inactive); in test [2], -5.4% (inactive); in test [3], -0.35% (inactive); in test [4], -3.9% (inactive); in test [5], 4.65% (inactive); in test [6], 1.65% (inactive).
